SMARCA2 activ: SMARCA2 (BRM) function activators, primary screen, cell-based, luminescence, high throughput; MG213 cells, MMTV-luciferase reporter, dexamethasone, overnight; activation, % at 9.1 µM; hit rate 1% among 370,000; AID 652017, 2013; in the data active = activation above about 7.8%;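 note: 0% = vehicle wells and 100% = reference activator wells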
GalR3 antagonist: GalR3 antagonists in HEK293 cells, primary screen, cell-based, fluorescence readout. HEK293 GalR3-CNG cAMP membrane potential fluorescence; galR3 body fused to GalR1 C-terminus. inhibition, % at 3 µM. hit rate 0.44% among 360,000. AID 651719, 2012;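 active = inhibition above the screen-wide average plus 3 SD, cut at about 13% in these data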;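 note: forskolin and galanin both at EC90 stimulate the cells; cAMP rise reported by CNG channel membrane potential dye signal; 0% = forskolin plus galanin with DMSO and 100% = forskolin alone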
Target sequence (O60755 1-299 limits assumed): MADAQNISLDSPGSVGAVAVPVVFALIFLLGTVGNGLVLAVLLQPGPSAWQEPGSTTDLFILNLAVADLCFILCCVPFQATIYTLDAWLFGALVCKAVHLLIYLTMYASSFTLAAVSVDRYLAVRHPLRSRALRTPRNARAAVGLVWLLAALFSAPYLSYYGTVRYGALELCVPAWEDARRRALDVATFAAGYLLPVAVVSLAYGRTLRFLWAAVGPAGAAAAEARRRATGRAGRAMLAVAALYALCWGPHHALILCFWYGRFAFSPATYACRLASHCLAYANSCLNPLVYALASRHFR
Hsp70 activator: Hsp70 transcriptional activators, primary screen, cell-based, HeLa, Hsp70 promoter luciferase, luminescence, 10 µM; HeLa Hsp70 promoter luciferase reporter; scaled: vehicle 0, proteasome-inhibitor control 100%; activation, % at 10 µM; hit rate 0.04% among 200,000;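 active = activation above the mean across all tested compounds plus 3 SD, cutoff set per campaign, cut at about 5.5% in these data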;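 note: 100% = MG132 at 30 µM as the positive control and 0% = DMSO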
HIF activator: HIF pathway transcriptional activators, primary screen, cell-based, U2OS HRE-luciferase, luminescence; U2OS HRE-luciferase reporter; normalized: DMSO 0%, desferrioxamine 100%; hit rate 0.32% among 300,000; activation, % at 7.5 µM (by protocol); AID 1910, 2009;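 active = mean activation of at least 10% of the iron chelator positive control signal, with at least half of replicates also reaching 10%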
GAA850 FXN act: FXN promoter activators, primary screen, cell-based, luciferase luminescence, HEK293 lucGAA850; HEK293 lucGAA850 FXN promoter luciferase reporter, 24 h; percent of 10 µM SAHA response; activation, % at 6 µM; hit rate 0.56% among 360,000;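 active = activation above the average of all compounds screened plus 3 SD, cutoff fixed separately per campaign, cut at about 7.5% in these data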;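 note: 0% = DMSO wells and 100% = 10 µM SAHA wells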
SMARCA2 act conf: SMARCA2 (BRM) function activators, confirmation, cell-based, luminescence, triplicate | hit rate 30% among 3,500 | activation, % at 9.1 µM | MG213 cells, MMTV-luciferase with dexamethasone, overnight; MG213 cells expressing E1A, Rb sequestered; DMSO wells 0%, reference activator 100% | shares compounds with SMARCA2 activ | AID 652260, 2013;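 active = activation above its plate's cutoff, the mean activation of tested wells plus 3 SD, cut at about 7.9% in these data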
VP16 Luc act: GAL4-VP16 luciferase reporter activation, counter-screen for SMARCA2 (BRM) activator project, cell-based, pG5luc, luminescence, high throughput; activation, % at 9.1 µM; shares compounds with SMARCA2 activ; HEK293 GAL4-VP16 pG5luc reporter; scaled: DMSO wells 0%, SAHA wells 100%; hit rate 41% among 3,500; AID 686939, 2013;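 active = activation above the solvent-only control well mean plus 3 SD, averaged across control plates, cut at about 5.2% in these data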
Numbers without * were called inactive; x = no result shown; ! = a repeat was not active. Compounds with a hit are over-represented: about 2.2% of the library has one in this group of screens.

SMILES	SMARCA2 activ	GalR3 antagonist	Hsp70 activator	HIF activator	GAA850 FXN act	SMARCA2 act conf	VP16 Luc act
COC(=O)N/N=C/c1cc(N=Nc2ccccc2Cl)ccc1O	1.5	-0.7	x	0.1	0.6	x	x
Cc1nn(C)c(C)c1CNC(=O)Nc1ccc(Cl)cc1	9.5*	-0.5	0.0	2.7	-0.4	1.2	6.4*
O=C(c1ccc2c(c1)OCO2)N1CCC(Oc2cccnc2)CC1	-1.7	x	x	x	x	x	x
O=C(Nc1nc2ccccc2s1)c1c(F)cccc1Cl	0.3	-3.2	x	2.4	1.3	x	x
Cc1ccc(C(=O)c2cnc3cc4c(cc3c2S(=O)(=O)c2ccccc2)OCCO4)cc1	9.5*	2.1	0.1	1.7	0.0	0.3	5.5*
Cc1ccc(C(C#N)=Cc2ccc3c(c2)OCO3)cc1	13.5*	-7.0	x	x	-3.7	1.6	10.7*
CCCCCCCCN1C(=O)[C@@H](CC(=O)NCc2cccc(C(F)(F)F)c2)C[C@@]2(C(=O)OC)C1=C[C@H](COCc1ccccc1)O[C@@H]2C	-1.5	x	x	x	x	x	x
COc1ccc(Oc2nc(-c3ccccn3)nc3ccccc23)cc1	8.3*	-5.5	x	2.2	1.9	-6.2	-1.5
O=S1(=O)c2c(cccc2N2CC[C@@H](O)C2)O[C@H]2CCN1C2	1.1	x	x	x	x	x	x
Cc1cccc(OCCCC(=O)Nc2nc3ccccc3[nH]2)c1	18.1*	-3.8	0.1	-0.7	0.4	13.6*	2.2
CC(=O)Nc1ccc2nc(NC(=O)c3cccnc3)sc2c1	10.9*	-5.7	0.0	0.8	2.4	10.3*	4.2
Cc1cc(C(=O)CSc2ncccn2)c(C)n1Cc1ccco1	9.9*	5.9	-0.1	0.8	6.5	9.9*	8.5*
O=c1c(-c2ccco2)nc2ccccc2n1C(CCc1ccccc1)c1nc2ccccc2[nH]1 (stereo not given)	10.8*	-1.2	x	x	x	-2.5	1.9
Cc1ccc(Cn2ccnc2C(=O)Nc2ccccc2)cc1	9.3*	-1.6	-0.3	1.8	2.9	6.5	2.9
Clc1ccccc1OCc1nc(-c2ccccn2)no1	11.6*	-3.0	0.3	0.3	0.2	14.6*	8.7*
Nc1nc(SCc2ccccn2)c2ncn(C3CCCC3)c2n1	8.2*	-6.5	x	x	5.8	5.5	4.2
CCOn1c(-n2nc(C)cc2C)nc2ccccc2c1=O	-2.4	-0.7	-0.3	0.1	-2.1	x	x
COc1ccc(C2=Nc3ccccc3N(C(=O)c3ccncc3)C2C(=O)NC(C)C)cc1 (stereo not given)	9.7*	-3.2	x	x	x	0.1	2.6
O=C(Nc1ccc(NC(=O)c2cccs2)cc1)c1cccs1	4.3	-0.1	x	1.0	2.7	x	x
COc1ccc(Cn2cc3c(-c4ccc(F)cc4)nnc-3c3cc(OC)c(OC)cc32)cc1	22.1*	-0.6	-0.1	x	1.0	46.6*	0.5
Cn1c(=O)oc2cc(S(=O)(=O)N3CCN(C(=O)C4CCCO4)CC3)ccc21 (stereo not given)	1.4	x	x	x	x	x	x
CCOc1ccc(NC(=O)C(c2ccccn2)N(C(=O)CCl)c2ccc(OC)cc2)cc1 (stereo not given)	9.7*	-1.4	0.1	1.5	2.8	7.7	4.4
CCOC(=O)Cn1cc(CN2C(C(=O)OC)CN(C3CC3)CCS2(=O)=O)nn1 (stereo not given)	-5.4	x	x	x	x	x	x
O=C(Nc1ccccn1)C(=O)Nc1ccccn1	10.7*	-4.2	x	1.4	5.9	6.1	8.5*
O=C(N/N=C1\CCc2ccccc21)c1ccccc1Cl	3.0	-0.2	-0.3	1.5	4.2	x	x
SMILES	SMARCA2 activ	GalR3 antagonist	Hsp70 activator	HIF activator	GAA850 FXN act	SMARCA2 act conf	VP16 Luc act
COc1ccc2nc(SCc3ccccc3C)nc(C)c2c1	4.2	5.0	-0.3	1.3	6.3	x	x
Cc1ccc(N2C(S)=C(C#N)C(=O)NC2c2cccs2)cc1 (stereo not given)	8.0*	1.0	-0.5	0.0	1.0	2.2	0.4
COC(=O)[C@]12C[C@H](CC(=O)N3CCCCC3)C(=O)N(CCc3ccc(OC)c(OC)c3)C1=C[C@H](COCc1ccccc1)O[C@@H]2C	-3.9	x	x	x	x	x	x
CC1(C)Oc2ccc(C(=O)NCCCN3CCCC3)cc2NC1=O	4.3	x	x	x	x	x	x
CC(C)(C)c1ccc(C(=O)N2CCNCC2)cc1	-3.7	-4.2	-0.2	-0.2	4.2	x	x
C#CCn1c(O)c(N=NC(=O)CNC(=O)c2cccnc2)c2ccccc21	9.8*	-7.3	x	-0.1	1.9	-0.4	0.6
COCC(C)n1c(C)cc(C(=O)COC(=O)c2n[nH]c3ccccc23)c1C (stereo not given)	2.1	-3.3	0.0	0.0	-2.3	x	x
Cc1nc(N2CCOCC2)c2c(C)c(C(=O)Nc3ccccc3Cl)sc2n1	3.1	1.7	0.1	-0.3	3.2	x	x
C=CCOC(=O)N[C@@H](c1coc2ccccc2c1=O)[C@@H](C)/C=C/CC(=O)OC	1.2	x	x	x	x	x	x
C[C@H](O)[C@@H]1C(=O)N2CCc3c([nH]c4cccc(-c5ccccc5)c34)[C@@H]2C[C@@H]1N(C)C(=O)Nc1ccccc1	-3.7	-7.4	x	x	x	x	x
CC1=CC(C)=Nc2ccc(C)cc2N1	8.8*!	0.1	-0.2	1.8	6.9	6.8	11.2*
COC(=O)/C(C#N)=C1/C=Cc2ccccc2N1	8.9*	-7.4	0.0	0.8	3.8	5.5	8.3*
Nc1c(Cl)c(Cl)nc(C(=O)OCC(=O)N2CCCC2=O)c1Cl	-0.1	-2.6	x	-0.2	-2.8	x	x
N=c1c2ccccc2nc2n1CCCCCCC2	9.0*	-4.8	x	x	-0.1	3.3	1.7
Cc1ccc(NC(=O)/C=C/c2ccc3c(c2)OCO3)nc1	9.3*	-5.0	0.1	3.1	4.7	11.9*	6.6*
Cc1cccc(C(=O)N[C@H](C(=O)Nc2ncc(C)s2)C(C)C)c1	26.9*	-1.0	0.2	0.1	1.3	25.9*	0.3
Cc1ccccc1NC(=O)/C(C#N)=C/c1ccsc1	6.8	-11.4	1.0	0.5	-0.1	x	x
Cc1cccc(N=C2NC(=O)/C(=C/c3cccnc3)S2)c1	-0.1	4.5	x	-0.3	1.5	x	x
